# Reference: PubChem BioAssay (NCI)
# Several values for one entry are separate records, joined by “and”; a condition that tells them apart may be missing. Equal values may be shown once. The panel holds about 79,000 compounds, 15% with a hit somewhere; the sample as a whole holds those more often. Activity calls are given as the source filed them. Rule as the data show it: active = growth inhibition above about 70%; inactive = the rest.
# Assays:
# [1] = NCI Yeast Anticancer Drug Screen. Data for the rad50 strain (AID 155);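 also: 0% = growth of vehicle-only cultures of the same strain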; conditions: S. cerevisiae rad50 strain growth inhibition; at 50.0 µM; stronger effect = higher value
# Procedure, shortened: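 A DNA repair-deficient yeast mutant serves as the test organism; compound-induced growth inhibition is calculated against vehicle-treated cells.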
# [2] = NCI Yeast Anticancer Drug Screen. Data for the mec2-1 strain (AID 157); conditions: S. cerevisiae mec2-1 strain, at 50.0 µM, stronger effect = higher value
# Procedure, shortened: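 Mutant yeast (mec2-1) grown with compound; growth inhibition relative to vehicle control reported.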
# [3] = NCI Yeast Anticancer Drug Screen. Data for the sgs1 mgt1 strain (AID 161);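 also: 0% = growth of cultures given vehicle only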; conditions: S. cerevisiae sgs1 mgt1 strain, at 50.0 µM, stronger effect = higher value
# Procedure, shortened: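 Growth of a repair-deficient yeast mutant was monitored after compound treatment and expressed as inhibition relative to vehicle-treated cultures.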
# [4] = NCI Yeast Anticancer Drug Screen. Data for the cln2 rad14 strain (AID 165);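 also: 0% = growth equal to vehicle treated cultures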; conditions: S. cerevisiae cln2 rad14 strain, at 50.0 µM, stronger effect = higher value
# Procedure, shortened: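 Readout is yeast growth inhibition versus vehicle-treated controls, using a strain with cln2 and rad14 alterations exposed to compound.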
# [5] = NCI Yeast Anticancer Drug Screen. Data for the bub3 strain (AID 167); conditions: S. cerevisiae bub3 mutant strain, at 50.0 µM, stronger effect = higher value
# Procedure, shortened: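 Inhibition values come from growth of compound-treated mutant yeast normalised to vehicle-treated controls.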
# [6] = NCI Yeast Anticancer Drug Screen. Data for the mlh1 rad18 strain (AID 175); conditions: S. cerevisiae mlh1 rad18 strain growth inhibition; at 50.0 µM; stronger effect = higher value
# Procedure, shortened: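 Genetically defined yeast (DNA repair-deficient) exposed to compounds; growth inhibition determined relative to vehicle.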
SMILES,growth inhibition [1],growth inhibition [2],growth inhibition [3],growth inhibition [4],growth inhibition [5],growth inhibition [6]
CN(C)CCNC(=O)c1c([N+](=O)[O-])ccc(N(CCCl)CCCl)c1[N+](=O)[O-],12.7% (inactive),-11.4% (inactive),-9.9% (inactive),-27.7% (inactive),13.2% (inactive),-2.65% (inactive)
OC/C=C\c1ccc2c(c1)OCO2,-19.2% (inactive),14.2% (inactive),17.2% (inactive),-9% (inactive),-58.5% (inactive),-32.5% (inactive)
CC(C)C(Br)C(N)=O (stereo not given),-36.1% (inactive),-31.1% (inactive),9.75% (inactive),-24.6% (inactive),-2.85% (inactive),-14.8% (inactive)
COC(=O)C(Cl)CCl (stereo not given),2.45% (inactive) and 39.4% (inactive),15.3% (inactive) and 6.15% (inactive),-9.05% (inactive) and 16% (inactive),-23.2% (inactive) and -34.7% (inactive),-2.3% (inactive) and 15.8% (inactive),-20.8% (inactive) and 25.7% (inactive)
O=NNc1ncc(Cl)cc1Cl,4.9% (inactive),-23.8% (inactive),-6.05% (inactive),-4.7% (inactive),14.2% (inactive),8.65% (inactive)
O.O.[NH-]C1(C(=O)O)CCCC1.[NH-]C1(C(=O)O)CCCC1.[Ni+2],-12% (inactive),-15.9% (inactive),-16.6% (inactive),19.4% (inactive),-48.9% (inactive),-17.4% (inactive)
CC(Cl)C(=O)OC(C)C(=O)O (stereo not given),12.1% (inactive),17.1% (inactive),12.5% (inactive),8% (inactive),-2.7% (inactive),3.4% (inactive)
CNC(=O)Oc1ccccc1N,-2.8% (inactive),-1.15% (inactive),-5.05% (inactive),3.7% (inactive),-25.2% (inactive),-5.2% (inactive)
COc1cc2c(cc1OC)C1CC(OC(=O)c3ccccc3)(c3nccc4cc(OC)c(OC)cc34)CCN1CC2 (stereo not given),26.9% (inactive),13.9% (inactive),20.6% (inactive),4.95% (inactive),-0.8% (inactive),32.5% (inactive)
O=C(O)CN(CCN(CC(=O)O)CC(=O)O)CC(=O)O.[Cl][Pd][Cl],41.7% (inactive),51.5% (inactive),48.2% (inactive),21.7% (inactive),44.6% (inactive),62% (inactive)
CCC(=O)O[C@H]1CC[C@H]2[C@@H]3CCC4=C/C(=N/NC(=O)c5cccc6c(=O)c7ccccc7[nH]c56)CC[C@]4(C)[C@H]3CC[C@]12C,13.7% (inactive),15.5% (inactive),-16.4% (inactive),-8.75% (inactive),-17.2% (inactive),-7.95% (inactive)
CNC(Cc1ccccc1)c1ccc(OC)cc1 (stereo not given),27.1% (inactive),17.2% (inactive),32.3% (inactive),5.75% (inactive),34.6% (inactive),35.6% (inactive)
COc1ccc(CCNC2(C#N)CCCCC2)cc1OC,-9.5% (inactive),-29.8% (inactive),0.05% (inactive),10.2% (inactive),-5.75% (inactive),-5.25% (inactive)
COc1ccc(/C=C\[N+](=O)[O-])cc1OCc1ccccc1,7.2% (inactive),8.35% (inactive),22.6% (inactive),-13.6% (inactive),7.2% (inactive),8.05% (inactive)
CCCCCCC1C(=O)NC(=O)NC1=O,-4.25% (inactive),-15.1% (inactive),-8% (inactive),-7.75% (inactive),2.6% (inactive),-12.3% (inactive)
Cn1c(=O)n(C2(C)C[Se]C2)c2ccccc21,-11.5% (inactive),-15.7% (inactive),-16.8% (inactive),-15.4% (inactive),-13.7% (inactive),-22.5% (inactive)
CN(C)c1ccccc1CN1CCCN(Cc2ccccc2N(C)C)C1c1ccc(N(CCCl)CCCl)cc1,92.4% (active),40.4% (inactive),93.5% (active),57.4% (inactive),15.1% (inactive),90.8% (active)
Cc1csc(CP(=O)(OC(C)C)OC(C)C)n1,-22.6% (inactive),-47% (inactive),-21.6% (inactive),-13.2% (inactive),3.35% (inactive),-5.8% (inactive)

SMILES,growth inhibition [1],growth inhibition [2],growth inhibition [3],growth inhibition [4],growth inhibition [5],growth inhibition [6]
CC12CCC(=O)C=C1CCC1C2CCC2(C)C(OC(=O)C34C=CC(=O)C3C3C=CC4CC3)CCC12 (stereo not given),31.4% (inactive),-1.2% (inactive),14.3% (inactive),22.6% (inactive),-4.45% (inactive),19.2% (inactive)
CC(=O)CC(C)=O.CC(=O)CC(C)=O.CC(=O)CC(C)=O.[Mn],11.2% (inactive) and 10.1% (inactive),-1.45% (inactive) and -5% (inactive),8% (inactive) and 1.6% (inactive),10.8% (inactive) and -53% (inactive),-3.1% (inactive) and 3.2% (inactive),8.05% (inactive) and 18.4% (inactive)
Brc1ccc2nncc(N3CC3)c2c1,-13.2% (inactive),-16.6% (inactive),4.55% (inactive),8.5% (inactive),-9.3% (inactive),-20.6% (inactive)
CC(C)OP(=O)(CP(=O)(OC(C)C)OC(C)C)OC(C)C.[CH3][Sn]([Br])([Br])[Br],-27.4% (inactive),-23.6% (inactive),-32.5% (inactive),6.7% (inactive),-19.1% (inactive),-23% (inactive)
N.N.O=P([O-])([O-])CN(CP(=O)([O-])[O-])CP(=O)([O-])[O-].[Pt+2],-4.25% (inactive),-9.8% (inactive),-11.1% (inactive),-12.9% (inactive),1.15% (inactive),-23.1% (inactive)
CC1(C)OP(=O)(O)C=C1[Se]c1ccccc1,19.2% (inactive),11.2% (inactive),24.4% (inactive),4.95% (inactive),-3.2% (inactive),26.6% (inactive)
C=CC(N)=O (tested in a mixture with another compound),1.15% (inactive),-7.1% (inactive),8.2% (inactive),0.4% (inactive),15.8% (inactive),2.2% (inactive)
CC1(CCN)COC(c2ccccc2)(c2ccccc2)OC1 (tested in a mixture with another compound),20.1% (inactive),4.15% (inactive),-0.7% (inactive),31.4% (inactive),10.2% (inactive),43.2% (inactive)
NC1=C(c2nc(-c3ccccc3)cs2)C(c2ccco2)c2c(c3ccccc3oc2=O)O1 (stereo not given),-4.7% (inactive),5.05% (inactive),23.8% (inactive),13.2% (inactive),6.35% (inactive),12.9% (inactive)
CC1(C)CC(O)CC(C)(C)N1O,21.8% (inactive),15.8% (inactive),37% (inactive),22.2% (inactive),20.2% (inactive),16.4% (inactive)
COc1ccc(CO)cc1,-1.5% (inactive),-10.1% (inactive),11.3% (inactive),-12.8% (inactive),-17.3% (inactive),-13.7% (inactive)
c1cc[c]([Sn]2([c]3ccccc3)[O]CCNCC[O]2)cc1,-13.1% (inactive),-14.4% (inactive),10.4% (inactive),-14.9% (inactive),-48.7% (inactive),-74.4% (inactive)
Cc1ccc(NC(=O)C(=O)C2C(=O)NC(=O)NC2=O)cc1C,-4.9% (inactive),-14.3% (inactive),-34.6% (inactive),3.85% (inactive),-19.9% (inactive),-23.2% (inactive)
O=C(C1C(c2ccccc2)N1C1CCCCC1)C1C(c2ccccc2)N1C1CCCCC1 (stereo not given),6% (inactive),17.9% (inactive),10.6% (inactive),-5.1% (inactive),-10.5% (inactive),8.7% (inactive)
CC(=O)[O-].N.N.N.N.[Co+3].[O-][Cl+3]([O-])([O-])[O-].[OH3+],-2.35% (inactive),7.3% (inactive),-1.45% (inactive),16.1% (inactive),21.9% (inactive),2.7% (inactive)
C[CH2][Pb]([CH2]C)([CH2]C)[n]1ccnc1,-22.6% (inactive),-6.8% (inactive),-11.9% (inactive),-29.3% (inactive),-1.4% (inactive),-9% (inactive)
NCC1OC(OC2C(CO)OC(OC3C(O)C(N)CC(N)C3OC3OC(CN)C(O)C(O)C3N)C2O)C(N)C(O)C1O (stereo not given),6.1% (inactive),2.3% (inactive),10.3% (inactive),3% (inactive),15.4% (inactive),6.8% (inactive)
